The supplement of paper PMC7366291
Where a name gives a salt, the structure may show the parent alone. ± gives the standard deviation of the averaged measurements.

tested on: Danio rerio Tg(wt1b:EGFP) embryo, pronephros; test: glomerular width (mean of left and right), fold change vs DMSO control; higher = wider glomerulus; conditions: 25 µM; exposure: 24-48 hpf
Method in brief: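 Dechorionated Tg(wt1b:EGFP) zebrafish embryos were exposed to 25 μM compound in 0.5% DMSO, HEPES-buffered E3 with 0.003% PTU, from 24 to 48 hpf at 28.5°C. Pronephroi were imaged dorsally in agarose-filled 96-well plates (470 nm, 10 z-slices). On maximum projections, 16 reference points were set manually in Fiji and a macro computed distances and angles. Values more than 2 SD from the feature mean were excluded. Each feature is a fold change relative to the mean of same-day DMSO controls.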

Compound | glomerular width
C[C@]12C=CC(=O)C=C1CC[C@@H]1[C@@H]2C(=O)C[C@@]2(C)[C@H]1CC[C@]2(O)C(=O)CO [Prednisone] | 0.972 ± 0.03
CN[C@@H]1[C@H](O)[C@H](NC)[C@H]2O[C@@]3(O)C(=O)C[C@@H](C)O[C@H]3O[C@@H]2[C@H]1O [Spectinomycin dihydrochloride] | 1.07 ± 0.021
C#Cc1cccc(Nc2ncnc3cc(OCCOC)c(OCCOC)cc23)c1 [Erlotinib] | 1.05 ± 0.03
CC(=O)OCC1=C(C(=O)O)N2C(=O)[C@@H](NC(=O)Cc3cccs3)[C@H]2SC1 [Cephalothin sodium salt] | 0.923 ± 0.08
CCCC1C(=O)N2C(N(C)C)=Nc3ccc(C)cc3N2C1=O (stereo not given) [Azapropazone] | 0.984 ± 0.022
O=C1NCC2(CCN(CCc3ccccc3)CC2)O1 [Fenspiride hydrochloride] | 0.944 ± 0.024
COC(=O)[C@H]1[C@H]2C[C@@H]3c4[nH]c5cc(OC)ccc5c4CCN3C[C@H]2C[C@@H](OC(=O)c2cc(OC)c(OC)c(OC)c2)[C@@H]1OC [Reserpine] | 0.995 ± 0.061
CCCc1nc(C)c2c(=O)nc(-c3cc(S(=O)(=O)N4CCN(CC)CC4)ccc3OCC)[nH]n12 [Vardenafil] | 1.02 ± 0.021
CO/N=C(\C(=O)N[C@@H]1C(=O)N2C(C(=O)O)=C(COC(N)=O)CS[C@H]12)c1ccco1 [Cefuroxime sodium salt] | 0.997 ± 0.025
Cc1nc2n(c(=O)c1CCN1CCC(c3noc4cc(F)ccc34)CC1)CCCC2 [Risperidone] | 1.04 ± 0.043
COc1cccc(N(C)C(=S)Oc2ccc3c(c2)CCCC3)n1 [Liranaftate] | 1.025 ± 0.0045
Cc1ccc(/C(=C\CN2CCCC2)c2ccccn2)cc1 [Triprolidine hydrochloride] | 1.035 ± 0.0046
O=C(O)Cc1ccccc1Nc1c(Cl)cccc1Cl [Diclofenac sodium] | 0.492 ± 0.031
CC(C)(C)NCC(O)COc1cccc2c1CC(O)C(O)C2 (stereo not given) [Nadolol] | 1.03 ± 0.12
Cc1cc(-c2ccccc2)nnc1NCCN1CCOCC1 [Minaprine dihydrochloride] | 1.03 ± 0.03
O=C(O)c1cn(-c2ccc(F)cc2)c2cc(N3CCNCC3)c(F)cc2c1=O [Sarafloxacin] | 1.08 ± 0.039
CC[C@]12CCCN3CCc4c(n(c5ccccc45)[C@@](O)(C(=O)OC)C1)[C@@H]32 [Vincamine] | 0.965 ± 0.01
O=C(NCCO[N+](=O)[O-])c1cccnc1 [Nicorandil] | 0.989 ± 0.083
C[C@H](O)C(=O)Nc1c(I)c(C(=O)NC(CO)CO)c(I)c(C(=O)NC(CO)CO)c1I [Iopamidol] | 0.9773 ± 0.007
N=C(N)NCCN1CCCCCCC1 [Guanethidine sulfate] | 1.04 ± 0.04

Compound | glomerular width
Clc1ccc2nsnc2c1NC1=NCCN1 [Tizanidine hydrochloride] | 1.01 ± 0.016
CC(C)(C#N)c1cc(Cn2cncn2)cc(C(C)(C)C#N)c1 [Anastrozole] | 1.059 ± 0.0058
O=C(CCCN1CCN(c2ccccn2)CC1)c1ccc(F)cc1 [Azaperone] | 0.925 ± 0.039
CCCCN(CCCC)CCCOC(=O)c1ccc(N)cc1 [Butacaine] | 0.939 ± 0.05
Cc1ccc(N(CC2=NCCN2)c2cccc(O)c2)cc1 [Phentolamine hydrochloride] | 1.08 ± 0.02
CN1[C@@H]2CC[C@H]1C[C@@H](OC(=O)C(O)c1ccccc1)C2 (mixture of isomers) [Homatropine hydrobromide (R,S)] | 1.06 ± 0.015
CCC1(c2ccccc2)C(=O)NCNC1=O [Primidone] | 1.0079 ± 0.00034
CCOc1ccccc1OCC1CNCCO1 (stereo not given) [Viloxazine hydrochloride] | 0.9002 ± 0.0018
C=CCOc1ccccc1OCC(O)CNC(C)C (stereo not given) [Oxprenolol hydrochloride] | 1.002 ± 0.0059
OCc1cc(C(O)CNCCCCCCOCCCCc2ccccc2)ccc1O (stereo not given) [Salmeterol] | 0.665 ± 0.017
COc1cc(NS(=O)(=O)c2ccc(N)cc2)nc(OC)n1 [Sulfadimethoxine] | 1.04 ± 0.014
CNCCC(Oc1ccccc1OC)c1ccccc1 (stereo not given) [Nisoxetine hydrochloride] | 0.94 ± 0.013
N=C(N)NS(=O)(=O)c1ccc(N)cc1 [Sulfaguanidine] | 0.979 ± 0.034
Cc1onc(-c2ccccc2)c1C(=O)N[C@@H]1C(=O)N2[C@@H]1SC(C)(C)[C@@H]2C(=O)O [Oxacillin sodium] | 1 ± 0.087
CNCCc1ccccn1 [Betahistine mesylate] | 1.06 ± 0.034
Cc1c(O)cccc1C(=O)N[C@@H](CSc1ccccc1)[C@H](O)CN1C[C@H]2CCCC[C@H]2C[C@H]1C(=O)NC(C)(C)C [Nelfinavir mesylate] | 1.05 ± 0.017
Nc1ccc(S(=O)(=O)Nc2nccs2)cc1 [Sulfathiazole] | 0.936 ± 0.027
CCC[C@@H]1C[C@@H](C(=O)N[C@@H]([C@H]2O[C@H](SC)[C@H](O)[C@@H](O)[C@H]2O)[C@H](C)Cl)N(C)C1 [Clindamycin hydrochloride] | 0.964 ± 0.053
CN1Cc2c(N)cccc2C(c2ccccc2)C1 (stereo not given) [Nomifensine maleate] | 1.04 ± 0.051
CC(C)C[C@H](NC(=O)[C@@H](O)[C@H](N)Cc1ccccc1)C(=O)O [Ubenimex] | 1.01 ± 0.048
